GLP-1R inv ag = inverse agonists of human GLP-1 receptor; HEK293 GLP-1R CRE-luciferase, luminescence, 24 h; GLP-1R form is constitutively active; Potency, µM (series often up to 38.3 µM), most hits filed as inhibitors; P43220; actives 1.6% (n = 410,000); also: nearly all actives have a fitted effect of over 55% in size
Target sequence (P43220 whole entry, looked up): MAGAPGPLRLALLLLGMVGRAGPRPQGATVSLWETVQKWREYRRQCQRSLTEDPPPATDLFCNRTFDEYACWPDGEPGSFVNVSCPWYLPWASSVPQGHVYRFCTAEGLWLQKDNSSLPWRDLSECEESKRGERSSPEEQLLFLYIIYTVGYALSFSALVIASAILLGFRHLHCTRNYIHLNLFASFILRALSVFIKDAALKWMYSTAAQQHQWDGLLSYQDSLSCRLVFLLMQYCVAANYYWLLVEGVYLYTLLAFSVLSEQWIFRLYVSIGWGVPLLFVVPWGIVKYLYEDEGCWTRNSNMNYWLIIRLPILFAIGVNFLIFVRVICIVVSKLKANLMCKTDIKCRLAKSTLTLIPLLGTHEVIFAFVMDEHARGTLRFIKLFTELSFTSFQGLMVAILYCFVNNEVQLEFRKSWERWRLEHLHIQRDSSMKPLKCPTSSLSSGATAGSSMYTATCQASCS
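Cells are plated, allowed 12 hours at 37 deg C, then treated with compounds for 24 hr before luciferase detection reagent is added and luminescence is read after 12 min at room temperature. The HEK293 line carries constitutively active GLP-1R with a cAMP-responsive reporter.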
GLP1R ag = GLP-1 receptor (human) agonism | P43220 | actives 0.007% (n = 380,000) | Potency, µM (highest dose often 45.6 µM), hits mostly activators | AID 624172 | HEK293 GLP-1R CRE-luciferase, luminescence, 4-6 h; cells express a hypersensitive GLP-1R form
HEK293 tox = cytotoxicity counter-screen for GLP-1 receptor inverse agonists | Potency, µM (top dose mostly 38.3 µM), most hits filed as inhibitors | AID 624418 | HEK293 cAMP-luciferase reporter cells, luminescence, 24 h | actives 0.13% (n = 410,000);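 also: loss of luciferase light is scored as toxicity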
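Compound-treated cells are incubated 24 hr at 37 deg C under 5% CO2 after a 12 hour attachment period, then luciferase detection reagent is added and luminescence is measured following 12 min at room temperature; lowered signal indicates toxicity.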
Of the large screens only hits and unclear results are named; the others gave an inactive call. Shown are actives, neighbours in structure and some others; about 1.7% of the full set was active somewhere. Calls follow the shape of the dose curve; as a rule, active = well fitted curve in the direction sought with a large enough effect; inconclusive = small, poorly fitted or top-dose-only effect, or another doubt; inactive = no such curve, though single readings can be large; an effect the other way counts as inactive or inconclusive.

C=C(NCc1ccccc1)c1ccccc1O	none (no result: GLP-1R inv ag, HEK293 tox)
CCCCCCCCCOC(=O)C(CC(=O)O)N1CCOCC1 (stereo not drawn)	none
Cc1cccc(C)c1NC(=O)C1(C)CSCC(=O)N1Cc1cccs1 (stereo not drawn)	none (no result: GLP1R ag)
O=C(O)CC/C(=N\NC(=O)CNC(=O)c1ccc(F)cc1)c1ccccc1	none
COC(=O)c1cn(NC(=O)C2CCC(C)CC2)c(=O)c2ccccc12 (stereo not drawn)	none
CC(=O)c1sc2c(c1OC(=O)c1ccc(Cl)cc1)c(=O)n(-c1ccccc1)c(=S)n2-c1ccccc1	none
Cc1ccccc1NC(=O)CCC(=O)N1CCSc2ccccc21	none (no result: GLP1R ag)
O=C(N/N=C/c1ccccc1)c1sccc1OCc1ccc(F)cc1	GLP-1R inv ag 8.9µM
Cc1sc2ncnc(N/N=C/c3ccc(O)cc3)c2c1C	GLP-1R inv ag inconclusive
Cc1ccc2c(c1)c1c(n2CC(O)Cn2c(C)nc3ccccc32)/C(=N\O)CCC1 (stereo not drawn)	GLP-1R inv ag 10µM, HEK293 tox inconclusive
C/C(=N\Nc1nc(N2CCCCC2)nc(N2CCOCC2)n1)c1ccccc1O	GLP-1R inv ag 2.5µM
O=C(Cc1ccccc1Cl)Nc1cccc(S(=O)(=O)N2CCCCCC2)c1	GLP-1R inv ag inconclusive
CN(C)C(=S)Nc1nc2ccccc2s1	GLP-1R inv ag 0.63µM, HEK293 tox inconclusive
CCOC(=O)C(NC(=O)c1ccccc1Cl)(Nc1ccc(C)c(C)c1)C(F)(F)F (stereo not drawn)	none
O=C(Nc1ccccc1N1CCOCC1)c1cccc(Oc2ccccc2)c1	GLP-1R inv ag inconclusive
COc1ccc(N(C)C(=O)c2cn(C3CCCCC3)c(=O)c3c2c2ccccc2n3C)cc1	GLP-1R inv ag inconclusive (no result: GLP1R ag)
CC(=NNc1ccc2ccccc2n1)c1ccccc1O	GLP-1R inv ag 2.82µM, HEK293 tox inconclusive
COC(=O)C1=CN(c2ccc(F)cc2)C=C(C(=O)OC)C1c1cccc([N+](=O)[O-])c1	GLP-1R inv ag 5.6µM
Cc1ccccc1-c1csc(C(O)c2cccnc2)n1 (stereo not drawn)	none
Cc1nnc(N/N=C/c2ccccc2F)n1N	none
Cc1ccccc1NC(=O)c1ccccc1NC(=O)c1cccs1	none
CCCCOC(=O)Cn1nnc2sc(-c3ccccc3)cc2c1=O	none (no result: GLP1R ag)
O=C(C1COc2ccccc2O1)N1CCN(c2ccccc2O)CC1 (stereo not drawn)	none
O=C(NC1CCCCC1)N1CCN(c2nc(-c3ccccc3)cs2)CC1	none
COc1ccc2cc1Oc1ccc(cc1)C[C@H]1c3c(cc(OC)c4c3Oc3c(ccc5c3[C@H](C2)N(C)CC5)O4)CCN1C	none
CCNCc1cc(Cl)c(OCc2ccccc2)c(OCC)c1	GLP-1R inv ag inconclusive
O=C(CCCOc1ccc(Cl)cc1Cl)N/N=C/c1ccccc1O	GLP-1R inv ag 4.47µM, HEK293 tox inconclusive
Cc1cccc(-n2cc(CN(C)Cc3nccn3C)c(-c3cccc(F)c3)n2)c1	GLP-1R inv ag inconclusive, HEK293 tox inconclusive
O=C(Nc1nnc([C@@H]2C[C@H](O)[C@@H](CO)O2)s1)Nc1ccccc1Oc1ccccc1	none
S=C(NCCN1CCOCC1)N/N=C/c1cccs1	GLP-1R inv ag 3.2µM
CC(C(=O)NC1CCCc2ccccc21)N1C(=O)C2CCCCC2C1=O (stereo not drawn)	none
Cc1nn(Cc2cccc(C(=O)NC34CC5CC(CC(C5)C3)C4)c2)c(C)c1Br	GLP-1R inv ag 2.8µM
Cc1cc(Cl)ccc1OCC(=O)N1CCCN(C(=O)COc2ccc(Cl)cc2C)CC1	GLP-1R inv ag inconclusive
CCN(Cc1nc(-c2ccccc2)no1)C(=O)COc1cccc(OC)c1	GLP-1R inv ag 1.78µM
Cc1cc(O)c2c(C)c(CC(=O)N3CCN(C(=O)C4COc5ccccc5O4)CC3)c(=O)oc2c1 (stereo not drawn)	GLP-1R inv ag 6.3µM
COc1ccc(-c2noc(-c3ccc(NC4CCCC4)c([N+](=O)[O-])c3)n2)cc1	none (no result: GLP1R ag)
Cc1ccc(S(=O)(=O)N2CCN(C)CC2)cc1[N+](=O)[O-]	none
O=C(NCC1CCCO1)C(c1cccs1)N(Cc1ccccc1Cl)C(=O)c1ccc(-c2ccccc2)[nH]1 (stereo not drawn)	GLP-1R inv ag 2.5µM
COc1ccc(S(=O)(=O)Nc2cc3c4c(oc3c3ccccc23)CC(C)(C)CC4=O)cc1	HEK293 tox inconclusive
COc1ccc(C(=O)COC(=O)[C@@H](NS(=O)(=O)c2ccccc2)C(C)C)cc1	none
CC(C)CNC(=S)N1CCC(Cc2ccccc2)CC1	GLP-1R inv ag 3.2µM, HEK293 tox inconclusive

Screening data from PubChem.
